A selection: hits, their analogues and other compounds. The true share with any hit is near 8.5%.
RGS12 GoLoco inh: inhibitors of human Gai1-RGS12 GoLoco interaction (red fluorophore). Gai1:RGS12 GoLoco peptide FP, rhodamine, 10 min. P63096. 230,000 compounds, 0.44% hits. Potency, µM (series often up to 61.6 µM), actives largely listed as inhibitors. AID 880; active = well fitted inhibition curve with a large enough effect, not every such curve was filed as active; inactive = no such curve, though single readings can be large or run the other way; note: nearly all actives have a fitted effect of over 30% in size
Target sequence (P63096 whole entry, looked up): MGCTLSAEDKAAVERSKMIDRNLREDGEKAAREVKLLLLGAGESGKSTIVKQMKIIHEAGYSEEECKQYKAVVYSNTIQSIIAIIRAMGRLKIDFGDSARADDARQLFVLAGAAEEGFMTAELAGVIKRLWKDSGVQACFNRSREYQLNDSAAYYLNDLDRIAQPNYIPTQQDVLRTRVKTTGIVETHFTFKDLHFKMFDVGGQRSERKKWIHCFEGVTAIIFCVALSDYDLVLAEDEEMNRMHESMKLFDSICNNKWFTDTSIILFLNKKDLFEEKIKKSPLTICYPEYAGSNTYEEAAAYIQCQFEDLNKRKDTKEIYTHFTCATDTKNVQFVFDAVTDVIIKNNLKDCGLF
NPSR antag: antagonists of human neuropeptide S receptor cAMP signaling; CHO-NPSR cells, cAMP TR-FRET, antagonist mode; Potency, µM (titrated, usually from 38.3 µM), usual class: inhibitors; 220,000 compounds, 1% hits; note: nearly all actives have a fitted effect of over 50% in size
FBPA coupling cs: counter-screen for Giardia aldolase inhibitors: coupling enzyme system; AID 2472; activity change, negative = inhibition, % at 58.2 µM, hits read low; coupling enzyme system counterscreen, AmpLite Red fluorescence; 290,000 compounds, 0.67% hits; in the data active = activity change below about -30%
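Fluorescence at 525 nm excitation and 598 nm emission measured inhibition of the coupled detection system without aldolase. Compounds (at 57.5 uM final) were preincubated 10 min at room temperature with coupling enzyme reagent before a 20 min substrate/AmpLite Red step.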
ALDH1A1 inh: blocks purified human ALDH1A1 activity; P00352; Purified ALDH1A1, NADH fluorescence, propionaldehyde substrate; Potency, µM (highest dose often 75.3 µM), usual class: inhibitors; 220,000 compounds, 7.3% hits; active = well fitted inhibition curve with a large enough effect, not every such curve was filed as active; inconclusive = small, poorly fitted or top-dose-only effect, or another doubt; inactive = no such curve, though single readings can be large or run the other way
KDM4E inh: inhibitors of human JMJD2E histone demethylase. 230,000 compounds, 1.6% hits. JMJD2E catalytic domain, FDH-coupled NADH fluorescence (FDH is formaldehyde dehydrogenase). B2RXH2. Potency, µM (titrated, usually from 57.1 µM), most hits filed as inhibitors; active = well fitted inhibition curve with a large enough effect, not every such curve was filed as active; inconclusive = small, poorly fitted or top-dose-only effect, or another doubt; inactive = no such curve, though single readings can be large or run the other way; note: nearly all actives have a fitted effect of over 50% in size
Target sequence (B2RXH2 1-337 limits assumed): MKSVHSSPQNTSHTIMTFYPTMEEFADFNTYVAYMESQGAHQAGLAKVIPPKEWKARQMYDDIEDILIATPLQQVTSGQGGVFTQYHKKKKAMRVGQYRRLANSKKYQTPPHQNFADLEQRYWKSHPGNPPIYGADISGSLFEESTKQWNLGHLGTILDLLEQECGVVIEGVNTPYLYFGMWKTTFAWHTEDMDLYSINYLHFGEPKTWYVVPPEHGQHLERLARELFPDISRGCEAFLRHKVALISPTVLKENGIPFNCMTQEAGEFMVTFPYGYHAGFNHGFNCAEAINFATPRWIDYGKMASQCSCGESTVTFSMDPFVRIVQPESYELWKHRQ
Sfp inh: blocks B. subtilis Sfp PPTase activity | 310,000 compounds, 3.5% hits | Q9F4F7 | AID 1490 | Potency, µM, most hits filed as inhibitors | Biochemical Sfp PPTase activity, qHTS;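 note: the enzyme is Sfp with the accession as filed and its product quenches rhodamine fluorescence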
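Fluorescence-quenching assay with 15 nM Sfp, 5 uM rhodamine-CoA and 12.5 uM BHQ-2-labelled ybbR peptide in pH 7.6 Hepes/MgCl2 buffer. Enzyme was pre-incubated with compound for 15 min at room temperature. Rate was taken from the 30-min fluorescence change (525/598 nm).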
Hits are given with their value; - = inactive; ? = inconclusive; . = no result shown; ! = a repeat was not active; [ ] = dose if it differs, or a comment. Unless noted, calls come from the whole dose curve; as a rule, active = well fitted curve in the direction sought with a large enough effect; inconclusive = small, poorly fitted or top-dose-only effect, or another doubt; inactive = no such curve, though single readings can be large; an effect the other way counts as inactive or inconclusive.

SMILES	RGS12 GoLoco inh	NPSR antag	FBPA coupling cs	ALDH1A1 inh	KDM4E inh	Sfp inh
Cc1cc(C)c(S(=O)(=O)c2ccccc2C)c(OCC(C)(C)C)n1	-	?	-	13µM	-	-
COc1cccc(C(=O)N2CCN(Cc3cccc(F)c3)CC2)c1	-	-	-	17.8µM	?	50.1µM
O=C(Cn1c(=O)oc2cc(S(=O)(=O)N3CCCC3)ccc21)NCc1ccccn1	-	-	-	18µM	-	-
CCOC(=O)C1(Cc2cccc(F)c2)CCN(C(=O)Cn2cnnn2)CC1	-	-	-	.	-	-
Cc1cc(C[n+]2cc(Br)ccc2N)c2ncccc2c1	-	-	-	.	-	-
COc1ccc(N2C(=O)CC(n3c(CCCCO)nc4ccccc43)C2=O)cc1 (configuration not stated)	-	-	-	3.55µM	-	-
Cc1nc2nc(-c3ccccc3)[nH]n2c(=O)c1C	-	-	-	-	?	-
CCN(CC)c1ccc(/C=N/Nc2ccccc2)c(O)c1	-	-	-	3.5µM	16µM	56µM
Cc1ccccc1NC(=O)CCCNC(=O)c1ccc(Cl)cc1	.	.	-	.	.	-
C[C@@]1(CO)[C@H](O)CC[C@]2(C)[C@@H]1CC[C@H]1C[C@H]3C[C@]12CC[C@]3(O)COC(=O)CN	-[14.2 µM]	.	.	-[13.5 µM]	.	.
CCN(CC)CCNC(=O)c1ccc(NC(=O)c2ccc(Cl)c(S(=O)(=O)Nc3ccccc3OC)c2)cc1	-	-	-	-	-	-
O=C(Nc1ccc(C(=O)O)cc1)/C(=C\c1ccco1)NC(=O)c1ccc(Br)o1	.	.	-	.	.	50.1µM
Cc1ccccc1NC(=O)COc1ccc2c(c1)OC(C)(C)CC2=O	-	-	-	14µM	?	-
O=c1c2ccccc2nc(COc2ccccc2)n1/N=C/c1ccc(O)c(O)c1	-	-	-	.	?	-
O=C(O)c1ccc(Nc2nc(-c3ccc([N+](=O)[O-])cc3)nc3ccccc23)cc1	.	.	-	.	.	50µM
COc1nc(/C(N)=N/O)nc(N2CCCCC2)n1	-	-	-	-	-	79µM
O=C(CN1C(=O)S/C(=C\C=C\c2ccccc2)C1=O)Nc1cccc(O)c1	-	-	-	31.6µM	-	-
CC(C)(C)c1cc(CCC(=O)NNC(=O)c2ccco2)cc(C(C)(C)C)c1O	-	-	-	-	-	-
C=CCOC(=O)C1=C(C)NC(SCC)=C(C#N)C1c1ccc(Cl)cc1 (configuration not stated)	-	10µM	-	-	?	-
COc1ccc(C2CC(=O)c3c(C)nc(N4CCN(Cc5ccccc5)CC4)nc3C2)cc1OC (configuration not stated)	-	-	-	25µM	-	-
O=C(CCc1ccccc1)N1CCCC(Nc2ccc(F)cc2)C1 (configuration not stated)	.	.	-	.	.	-
Cc1cc(C(=O)Nc2ccccc2C(=O)O)ccc1NC(=O)COc1cccc(C)c1C	.	.	.	.	.	-
COc1ccc(NC(=S)Nn2cnnc2)cc1OC	-	-	-	4µM	-	20µM
COc1ccc(C(C)=O)cc1CSc1nncn1-c1ccccc1	-	-	-	?	-	-
Oc1c(CN2CCOCC2)cc(COCc2ccccc2)c2cccnc12	-	-	-	-	25µM	-
SMILES	RGS12 GoLoco inh	NPSR antag	FBPA coupling cs	ALDH1A1 inh	KDM4E inh	Sfp inh
CC(=O)c1sc(N/N=C\c2ccccc2O)nc1C	-	1.6µM	-	-	28µM	-
NC(=NCc1ccc2c(c1)OCO2)NC(=O)c1ccccc1	-	-	-	-	4.47µM	?
COc1ccc(NS(=O)(=O)c2cc(NC(=O)c3sccc3C)ccc2N2CCOCC2)cc1	-	-	-	-	-	-
CCOC(=O)CNC(=S)N(Cc1ccccc1F)C1CCCCC1	-	-	-	?	-	-
N#C/C(=C\c1ccc(O)c(O)c1)C(=O)NCCCc1ccccc1	-	?	-	?	3.2µM	63µM!
C=CCn1c(-c2cc(-c3ccccc3)sc2N)n[nH]c1=S	-	-	-	?	-	79µM
CSCc1ccc(C(=O)N2CCC(CCC(=O)N(C)Cc3ccccc3)CC2)o1	.	.	-	.	.	50µM
COc1ccc2c(c1)nc(SCC(=O)c1ccc(Br)s1)n2C	-	-	-	28.2µM	-	56.2µM
CN1/C(=C/C2CC(=O)N(c3ccc([N+](=O)[O-])cc3)C2=O)C(C)(C)c2ccccc21 (configuration not stated)	-	-	-	11µM	-	45µM
O=C1C2C(C(=O)N1CCc1ccccc1)C1C=CC2C12CC2 (configuration not stated)	-	-	-	?	-	-
CC(=O)c1c(O)c(C)c(O)c2c1OC1=CC(=O)C(C(C)=O)C(=O)[C@@]12C (some centres not stated)	-	.	-	-	-	-
c1csc(CNc2nc(-c3ccc4c(c3)OCO4)nc3ccccc23)c1	-	.	-	?	.	-
O=C(Nc1ccc2c(c1)OCO2)c1cc(-c2cccnc2)nc2ccccc12	-	-	-	7.9µM	-	-
COc1ccc(-c2nc3cnc(N4CCNCC4)nc3n(Cc3cccs3)c2=O)cc1	-	.	-	?	.	?
Cc1ccc(S(=O)(=O)N2C(=O)C(C)SC2=Nc2ccccc2)cc1 (configuration not stated)	-	-	-	?	-	-
O=C(Nc1ccc2nc3n(c(=O)c2c1)CCCCC3)C(=O)N1CCN(c2ccccc2F)CC1	.	.	-	.	.	-
Cc1ccc(Nc2nnc(SCC(=O)c3ccc(O)cc3O)s2)cc1	.	.	-	.	.	-
Cc1cc2nnc(SC3CCCCN(C(=O)c4ccc(F)cc4)C3=O)n2c2ccccc12 (configuration not stated)	-	-	-	18µM	?	-
Cc1cc(C)c(C)c(OCCCCN2CCCCC2)c1	.	.	-	.	.	-
CC(C)(C)c1csc(N/N=C/c2cccnc2)n1	-	-	-	25µM	-	-
CC(=O)N1C2(C=CC1(C)C(=O)NCc1ccc(C)o1)CCCCC2 (configuration not stated)	-	.	-	22µM	-	?
COc1cc(/C=C2/NC(=O)N(Cc3ccccc3F)C2=O)cc(OC)c1O	-	-	-	10µM	?	-
COc1ccc(NC(=O)COC(=O)c2ccc([N+](=O)[O-])o2)cc1Cl	-	-	-	22µM	-	-
O=C(CCCn1c(=S)[nH]c2ccccc2c1=O)N1CCCCC1	-	-	-	?	-	-
O=C(Nc1ccc(O)cc1C(=O)O)c1ccc2c(c1)C(=O)N(Cc1ccco1)C2=O	-	-	-	5.6µM	-	-
c1coc(C2Nc3cccc4cccc(c34)N2)c1	-	-	-	25µM	-	3.2µM
Cc1ccc(C(=O)CSc2nc3ccccc3c(=O)[nH]2)cc1	-	-	-	-	-	-

Bioassay records as filed in PubChem.
